# Measured values taken from PubChem BioAssay AID485346 (Sanford-Burnham Center for Chemical Genomics, 2010).
# Hit rate of the full screen: of about 330,000 compounds, about 10,000 (3%) were called active.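 How the source made its calls: active means inhibition of at least 50% at 8 µM in the primary screen; inactive means the rest.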 What follows is part of a selection rich in actives, with near analogues and random picks from the rest.
# Biological target: Protein Mdm4 (Homo sapiens) + E3 ubiquitin-protein ligase Mdm2 (Homo sapiens) (UniProt O15151+Q00987)
# Assay: inhibitors of human Mdm2-MdmX association, primary screen, cell-based, luminescence, split luciferase, SaOS-2, uHTS (AID 485346)
# Conditions: SaOS-2 split-luciferase Mdm2/MdmX complementation, at 8 µM, active compounds read high
# Protein Mdm4 (Homo sapiens) + E3 ubiquitin-protein ligase Mdm2 (Homo sapiens), sequence (O15151 whole entry, looked up): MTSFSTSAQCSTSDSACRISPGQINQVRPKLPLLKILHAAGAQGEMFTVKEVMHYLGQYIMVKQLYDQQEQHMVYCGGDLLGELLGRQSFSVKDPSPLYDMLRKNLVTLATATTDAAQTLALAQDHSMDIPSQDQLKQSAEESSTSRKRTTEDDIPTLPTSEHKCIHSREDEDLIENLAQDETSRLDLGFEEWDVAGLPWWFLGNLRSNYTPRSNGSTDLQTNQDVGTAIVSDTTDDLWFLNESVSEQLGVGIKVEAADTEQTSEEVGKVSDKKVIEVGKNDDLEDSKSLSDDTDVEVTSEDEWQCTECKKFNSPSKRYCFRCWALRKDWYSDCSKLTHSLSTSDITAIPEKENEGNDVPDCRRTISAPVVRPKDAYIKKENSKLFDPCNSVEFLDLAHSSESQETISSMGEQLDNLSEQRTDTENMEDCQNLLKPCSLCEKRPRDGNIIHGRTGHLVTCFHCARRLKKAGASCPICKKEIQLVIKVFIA
# Protein Mdm4 (Homo sapiens) + E3 ubiquitin-protein ligase Mdm2 (Homo sapiens), sequence (Q00987 whole entry, looked up): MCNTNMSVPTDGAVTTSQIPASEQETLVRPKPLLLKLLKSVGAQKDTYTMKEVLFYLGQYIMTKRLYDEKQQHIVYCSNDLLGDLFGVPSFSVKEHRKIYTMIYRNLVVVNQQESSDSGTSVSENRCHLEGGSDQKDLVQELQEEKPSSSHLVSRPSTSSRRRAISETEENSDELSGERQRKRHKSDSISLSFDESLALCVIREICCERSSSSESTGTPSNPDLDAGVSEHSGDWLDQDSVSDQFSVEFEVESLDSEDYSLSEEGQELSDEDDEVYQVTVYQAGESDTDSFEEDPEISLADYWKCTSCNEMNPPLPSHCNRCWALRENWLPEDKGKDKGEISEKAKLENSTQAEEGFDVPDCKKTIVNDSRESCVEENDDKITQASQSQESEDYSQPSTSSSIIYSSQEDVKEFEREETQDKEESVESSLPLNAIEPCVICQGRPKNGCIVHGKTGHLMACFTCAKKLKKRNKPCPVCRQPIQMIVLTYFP
row,Compound,inhibition
1,COc1ccc(/C=C/c2c(-c3cccc(C)c3)oc3ccc(-c4ccc5c(c4)OCO5)cc23)cc1,6.97% (inactive)
2,CCN(CC)C(=O)CC(c1ccc2c(c1)OCO2)c1c(OC)cc(OC)c2c(-c3ccccc3)cc(=O)oc12 (configuration not stated),13% (inactive)
3,COCCNC(=O)CSc1nc2sccc2c(=O)n1-c1ccccc1,6.49% (inactive)
4,O=C(CSc1nc(Nc2ccccc2)nc(N2CCOCC2)n1)Nc1cc(Cl)ccc1O,81.9% (active)
5,CC1=C(C(N)=O)C(c2ccc(Br)cc2)n2ncnc2N1 (configuration not stated),5.41% (inactive)
6,Cc1ccc(OCC(=O)OC(C)CN(C)Cc2ccccc2)cc1 (configuration not stated),-13.3% (inactive)
7,COc1ccccc1N1CCN(S(=O)(=O)c2ccc(Cl)cc2)CC1,0.916% (inactive)
8,O=C1c2ccccc2C2=Nc3ccccc3SC(c3ccccc3F)C12 (configuration not stated),65.3% (active)
9,CCN(CC)S(=O)(=O)c1cc(C(=O)Nc2cc(S(=O)(=O)N3CCOCC3)ccc2N2CCCC2)ccc1F,26.3% (inactive)
10,CCOC(=O)[C@H]1[C@H]2COc3ccc(OC)cc3[C@@H]2N2C(=O)c3ccc(F)cc3NC(=O)[C@@]12C,17.8% (inactive)
11,CC(=O)NCCc1ccc(S(=O)(=O)Nc2ccc(C)c(S(=O)(=O)N3CCOCC3)c2)cc1,2.62% (inactive)
12,COc1ccc(/C=C/C(=O)c2ccc(NS(=O)(=O)c3ccc(C)cc3)cc2)cc1O,65.1% (active)
13,O=C(NNC(=O)c1cc(-c2ccccc2Cl)nc2ccccc12)c1csc(N2CCOCC2)n1,-34.1% (inactive)
14,COC(=O)[C@]1(C)N[C@H](CN(C)C(=O)c2ccc(C(C)(C)C)cc2)[C@@H]2C(=O)N(C)C(=O)[C@@H]21,4.61% (inactive)
15,O=C(CCc1nc2ccccc2c(=O)[nH]1)OCC(=O)c1cccc(Cl)c1,30.6% (inactive)
16,Cc1ccc2nc(-c3ccc(Br)cc3)cn2c1,61.7% (active)
17,CCN(CC)c1ccc(C(=O)c2cnc(/N=C/N(C)C)s2)cc1,-23.2% (inactive)
18,Cc1n[nH]c(=O)c2c(NC(=O)COC(=O)c3ncc(Cl)c(Cl)c3Cl)oc(C)c12,8.36% (inactive)
19,CC(=O)Nc1ccccc1NC(=O)c1cc(C)cc(C)c1,-1.21% (inactive)
20,COC(=O)c1ccc(Nc2ncnc3sccc23)cc1,1.96% (inactive)
21,Cc1cccc2sc(N(CCCN(C)C)C(=O)CCS(=O)(=O)c3ccccc3)nc12,98.7% (active)
22,O=C(C1=C[C@H](c2coc3ccccc3c2=O)C[C@H](OCc2ccc(CO)cc2)O1)N1CCN(Cc2ccccc2)CC1,8.82% (inactive)
23,Cc1ccc(-n2c(SCC(=O)NCCC3=CCCCC3)nc3n[nH]c(C)c3c2=N)cc1Cl,28.5% (inactive)

row,Compound,inhibition
1,CCCCN1C(=O)/C(=C2/C=CC=CN2C)SC1=S,-6.03% (inactive)
2,CN(C(=O)c1cccc(NC(=O)Cc2ccc([N+](=O)[O-])cc2)c1)C1CCC1,15.3% (inactive)
3,O=C(CCNc1n[nH]c(=O)[nH]c1=O)N/N=C\c1ccc(Br)cc1,9.18% (inactive)
4,O=C(NCC1CCCO1)c1ccc2ccccc2n1 (configuration not stated),-19.2% (inactive)
5,Cc1[nH]c(C)c(S(=O)(=O)N2CCN(c3cccc(C(F)(F)F)c3)CC2)c1C(=O)N1CCCCC1,76.3% (active)
6,O=C(CN1CCN(S(=O)(=O)c2ccc3ccccc3c2)CC1)NC(=O)NC1CCCCC1,40.4% (inactive)
7,CCOc1ccc2c(=O)c(-c3ccc4c(c3)OCCCO4)c(C)oc2c1,19.6% (inactive)
8,COc1ccc(-c2cn[nH]c2-c2ccc(OC)cc2)cc1,63.5% (active)
9,COc1ccc(Nc2oc(-c3ccccc3Cl)nc2C#N)cc1,59.3% (active)
10,Cc1ccc(C2CC(=O)NC(SCC(=O)OCc3ccccc3)=C2C#N)o1 (configuration not stated),58.1% (active)
11,Brc1ccccc1/C=N/Nc1nc2ccccc2o1,36.2% (inactive)
12,COc1cc(OC)cc(C(=O)OCC(=O)Nc2sccc2C(N)=O)c1,-6.16% (inactive)
13,NC(=O)c1nsc(C(=O)N(CCCN2CCOCC2)C(C(=O)NC2CCCCC2)c2ccc(Cl)cc2)c1N (configuration not stated),-0.899% (inactive)
14,CC1CCCCC12NC(=O)N(CC(=O)OCc1c(F)cccc1Cl)C2=O (configuration not stated),2.6% (inactive)
15,CCCCn1c(N)c(N(CCOC)C(=O)CSCC(=O)Nc2cccc(C)c2)c(=O)[nH]c1=O,-8.54% (inactive)
16,COc1ccc(S(=O)(=O)N2CCOCC2)cc1NC(=O)c1ccc(OCC(C)C)c(OC)c1,38.4% (inactive)
17,CCCOc1cccc(C(=O)Nc2nnn(CCC)n2)c1,-17.9% (inactive)
18,CCCCCNC(=O)c1cccnc1SCC(=O)Nc1ccccc1OC,1.51% (inactive)
19,CCCCN1C(=S)NC[C@@H]1C(C)CC (some centres not stated),-2.44% (inactive)
20,CCCCn1c(=S)[nH]c2cc(S(=O)(=O)N3CCCCC3)ccc21,-7.07% (inactive)
21,COc1cc(CC(=O)Nc2nc(-c3ccc(F)c(F)c3)cs2)cc(OC)c1OC,28.8% (inactive)
22,COc1ccc(-c2sc3ccccc3c2-c2ccc(OCCN3CCOCC3)cc2)cc1,28.3% (inactive)
23,COc1ccccc1-c1sc2ccccc2c1-c1ccc(C(C)=O)cc1,7.74% (inactive)

row,Compound,inhibition
1,Oc1cccc(/C=N/Nc2ccc(Cl)nn2)c1O,68.6% (active)
2,COc1ccc(CCOC2OC(CO)C(OC(=O)/C=C/c3ccc(O)c(OC)c3)C(O[C@H]3O[C@@H](C)[C@H](O)[C@@H](O)[C@H]3O)C2O)cc1O (some centres not stated),-29.1% (inactive)
3,FC(F)(F)c1ccc(CN2C[C@@H]3C(c4ccccc4)C4(c5ccccc5)CC3(C4)[C@H]2c2ccccc2)cc1 (some centres not stated),93.9% (active)
4,COc1ccccc1CNS(=O)(=O)c1cc(C(=O)NCc2ccccn2)c(Cl)cc1Cl,-21.7% (inactive)
5,CC(C)NC(=O)CCCn1c(=S)[nH]c2cc3c(cc2c1=O)OCO3,-5.62% (inactive)
6,Cc1cc(C)c(C#N)c(SCC(=O)N(CC(C)C)C2CCS(=O)(=O)C2)n1 (configuration not stated),18% (inactive)
7,O=C(CCCCCN1C(=O)c2cccc3cccc(c23)C1=O)NCc1ccco1,2.52% (inactive)
8,CCCC[C@@H]1CN=C(N)N1CCc1cccc(F)c1,-13.6% (inactive)
9,Cc1cccc(C)c1NC1=NC(=S)N(c2ccc(N(C)C)cc2)C1(C)C,13.2% (inactive)
10,CC[C@]12c3[nH]c4ccc(Cl)cc4c3CCN1C(=O)[C@@H](CC(=O)NCCCOC)C[C@@H]2C(=O)N1CCN(C(=O)c2ccco2)CC1,2.9% (inactive)
11,Cc1cc(NC(=O)CCC(=O)N(Cc2ccccc2)C(C(=O)NC2CCCC2)c2ccc(C)o2)no1 (configuration not stated),16.1% (inactive)
12,O=C(NCCc1ccc(F)cc1)c1ccc(S(=O)(=O)N2CCCCC2)cc1,0.124% (inactive)
13,O=C(N[C@H]1C/C=C\C(c2cccc(F)c2)N(Cc2ccccc2)C(=O)C1)OCC1c2ccccc2-c2ccccc21 (some centres not stated),2.78% (inactive)
14,CC(C(=O)NC1CCCC1)N1CCN(S(=O)(=O)c2ccccc2Cl)CC1 (configuration not stated),-17.2% (inactive)
15,COc1ccc(NC(=O)c2sc3nc(C)nc(N4CCN(c5ccccn5)CC4)c3c2C)c(OC)c1,36.5% (inactive)
16,CCOC(=O)c1ccc(NC(=O)c2cc(=O)[nH]c3ccccc23)cc1,23% (inactive)
17,COc1ccc(CNC(=O)c2nnn(CC(=O)Nc3cc(C)cc(C)c3)c2N)cc1,48.3% (inactive)
18,Cc1ccc(S(=O)(=O)NCC(=O)N(CC(=O)NC2CCCCC2)Cc2ccco2)cc1,-4.29% (inactive)
19,O=C(CN1CCN(C2CCCCC2)CC1)Nc1ccccc1N1CCCCC1,20% (inactive)
20,CNC(=S)N/N=C/c1ccc(N2CCOCC2)s1,-16.1% (inactive)
21,CS(=O)(=O)N(CC(=O)Nc1ccc(Cl)c(Cl)c1)C1CCCCC1,11.5% (inactive)
22,COc1ccc(-c2cc(C(F)(F)F)nc(S(C)(=O)=O)n2)cc1OC,94.6% (active)
23,COc1ccc(CCNC(=O)COC(=O)c2cnc(Cl)c(Cl)c2)cc1,-24.9% (inactive)

row,Compound,inhibition
1,COc1cccc(/C=C(/CC(=O)Nc2ccc(N3CCOCC3)cc2)c2nc3ccccc3s2)c1,18.2% (inactive)
2,COc1ccc(N2C(=O)C(O)C2c2ccc(C)cc2)cc1 (configuration not stated),17.5% (inactive)
3,CC1=C(C(=O)OC2CCCCC2)C(c2cccnc2)n2ncnc2N1 (configuration not stated),18.3% (inactive)
4,CCC(C)NC(=O)c1nn(C)c(=O)c2ccccc12 (configuration not stated),0.304% (inactive)
5,Nc1ccc(C(=O)N2CCN(S(=O)(=O)c3ccc(Cl)cc3)CC2)cc1[N+](=O)[O-],18.3% (inactive)
6,CSc1nc(N(C)NC(=O)c2cccc(C)c2)c2ccccc2n1,63% (active)
7,CCCn1nc(C(=O)NNC(=O)CSCC(=O)Nc2cc(C)on2)c2ccccc2c1=O,-23.6% (inactive)
8,COc1ccc2c(c1)C(=C(C#N)C#N)C(=O)N2CCc1ccccc1,8.08% (inactive)
9,CSc1nc(-c2ccccc2)nc(C(Cl)Cl)n1,101% (active)
10,COc1ccc(NC(=O)N(C)C[C@H]2Oc3ccc(NC(=O)C4CC4)cc3C(=O)N([C@H](C)CO)C[C@@H]2C)cc1,-5.08% (inactive)
11,Cc1ccc2[nH]c3c(=O)n(Cc4ccccn4)cnc3c2c1,7.52% (inactive)
12,O=C(Nc1ccnn1C1CCN(C/C=C/c2ccc(F)cc2)CC1)C1CCCC1,22.3% (inactive)
13,NS(=O)(=O)c1ccc(N2C(=O)C3C4CC(C(Br)C4Br)C3C2=O)cc1 (configuration not stated),-13.2% (inactive)
14,O=C(Nc1nc2ccc([N+](=O)[O-])cc2s1)c1ccc(S(=O)(=O)N2CCCc3ccccc32)cc1,96.6% (active)
15,CC(C)(C)OC(=O)C[C@@H]1C/C=C\C[C@@H](CC(=O)N[C@@H](CO)Cc2ccccc2)C(=O)N2CCC[C@H]2COC1=O,9.85% (inactive)
16,COC(=O)CN1C(=O)[C@H]2[C@@H](/C=C/c3ccccc3)N3C(=O)CN(CC4CC4)C(=O)[C@@]3(Cc3ccccc3)[C@H]2C1=O,-8.09% (inactive)
17,CC1CCN(C(=O)CCc2nnc3ccc(NCc4ccco4)nn23)CC1,22.2% (inactive)
18,O=C(Cc1ccccc1)Nc1cccc(NC(=O)c2ccccc2)c1,4.35% (inactive)
19,Cc1cccc(-n2ncc(C#N)c2-n2cccc2)c1,18.1% (inactive)
20,Cc1cccc(-n2ncc(Cl)c(Cl)c2=O)c1,100% (active)
21,CN(C)CCCN(C(=O)c1ccc(S(=O)(=O)N2CCCCCC2)cc1)c1nc2ccc(Br)cc2s1,70.8% (active)
22,COc1cc(C(C)=O)ccc1OC(C)C(=O)Nc1ccc(S(=O)(=O)N2CCCC2)cc1 (configuration not stated),9.67% (inactive)
23,O=C(c1ccc[nH]c1=S)N1CCN(S(=O)(=O)c2ccc(Br)cc2Cl)CC1,2.6% (inactive)
